Hit rate of the full screen: of about 13,000 compounds, about 3,200 (25%) showed an effect of 50% or more. The list shows a part of the results.
These compounds were tested on P. falciparum stage V gametocytes. Settings: 48 h, 5 µM; inhibitor.
Parameters: BacTiter-Glo ATP luminescence viability of purified stage V gametocytes in 384-well plates, per cent inhibition versus DMSO

Point of comparison: `CC(C)CNCc1ccc(-c2cccc(CN(C(=O)Nc3ccccc3)C3CCN(Cc4ccccc4)CC3)c2)cc1` [TCMDC-140585], “% Inhibition” value 74.29%. Against it:
- CCC(C)(C)C1CCc2[nH]c3ccccc3c(=O)c2C1 (stereo not drawn) [TCMDC-125226] — lower, 30.2%
- CC(=O)N/N=C/[C@H](CCc1ccccc1)NC(=O)[C@H](CC(C)C)NC(=O)c1ccc(OCCN2CCOCC2)cc1 [TCMDC-135916] — lower, 2.96%
- CC(NC(C)c1cccc(Cl)c1)C(=O)Nc1cc(C(F)(F)F)ccc1N1CCOCC1 (stereo not drawn) [TCMDC-125061] — lower, -33.15%
- Cc1cccc(C(=O)Nc2ccnc(N3CCC(N(C)Cc4cccc(C#N)c4)CC3)c2)c1 [TCMDC-134973] — lower, -4.566%
- O=C(c1ccco1)N1CCN(c2nc(-c3ccc(Cl)cc3)nc3ccccc23)CC1 [TCMDC-124753] — lower, 14.1%
- COc1ccc2nccc([C@@H](O)CN3CCC(NC(=O)C(c4cc5ccccc5s4)N4CC(C)OC(C)C4)CC3)c2c1 (stereo partly drawn) [TCMDC-140995] — lower, 7.748%
- CC1(C)CCC(C)(C)c2c1ccc(C1CCN(CCCCNC(=O)c3ccc(-c4ccc(C#N)cc4)cc3)CC1)c2OCC(N)=O [TCMDC-135627] — higher, 76.03%
- C=CCc1cc(C2CCN(CCCCNC(=O)c3ccc(-c4ccc(C#N)cc4)cc3)CC2)c(OCC(N)=O)c2c1CCCC2 [TCMDC-135625] — lower, -14.83%
- COc1c(C2CCN(CCCCNC(=O)c3ccc(-c4ccc(Cl)cc4)cc3)CC2)ccc2c1C(C)(C)CCC2(C)C [TCMDC-135482] — higher, 91.33%
- N#Cc1ccc(-c2ccc(C(=O)NCCCCN3CCC(c4cc(Br)c5c(c4OCC(N)=O)CCCC5)CC3)cc2)cc1 [TCMDC-135263] — lower, -29.4%
- OCCc1ccc(Nc2nccc(-c3nnc4ccccn34)n2)cc1 [TCMDC-138924] — lower, -13.1%
- COc1ccc(Nc2nc(NCc3cccnc3)cc(-c3ccc(OC)cc3)n2)cc1 [TCMDC-133467] — lower, 9.957%
- Cc1ccc(-c2[nH]n3c(=O)c4c(nc3c2C)CCCC4)cc1 [TCMDC-124479] — higher, 75.27%
- Cc1cc(-c2cc3nc4c(c(=O)n3[nH]2)CCCC4)c(C)o1 [TCMDC-125325] — lower, 32.39%
- O=c1[nH]c(NCCCNCc2cc3c(Cl)cc(Cl)cc3[nH]2)nc2ccsc12 [TCMDC-139925] — lower, -0.4742%
- Cc1cc(N2CCCC2)nc(Nc2ccc(NC(=O)C3CCCC3)cc2)n1 [TCMDC-124964] — lower, -12.42%
- CS(=O)(=O)Cc1cccc(Nc2ncc(Cl)c(Nc3cccnc3C(N)=O)n2)c1 [TCMDC-134166] — lower, -54.44%
- O=C(Nc1cccc(-c2nn3ccccc3c2-c2ccnc(Nc3ccc(C(=O)N4CCOCC4)cc3)n2)c1)c1c(F)cccc1F [TCMDC-135910] — lower, -23.59%
- NC(=O)N1CCN(Cc2ccc(Br)cc2)CC1 [TCMDC-137933] — lower, 4.957%
- Fc1ccc(Nc2ccnc3cc(-c4cccc(CNCCN5CCOCC5)c4)ccc23)c(Cl)c1 [TCMDC-138414] — lower, 41.76%
- c1ccc(Oc2ccc(Nc3ccnc4cc(-c5cccc(CNCCN6CCOCC6)c5)ccc34)cc2)cc1 [TCMDC-138474] — lower, 52.49%
- c1cncc(Oc2ccc(Nc3ccnc4cc(-c5cccc(CNCCN6CCOCC6)c5)ccc34)cc2)c1 [TCMDC-138492] — higher, 84.98%
- N#Cc1cnc2cc(-c3cnc(CNCCN4CCOCC4)s3)ccc2c1Nc1ccc(Oc2ccccc2)cc1 [TCMDC-138611] — lower, 2.275%
- c1ccc(Oc2ccc(Nc3ccnc4cc(-c5ccc(CNCCN6CCOCC6)o5)ccc34)cc2)cc1 [TCMDC-138398] — lower, 12.11%
- CN(C)CC1CCCN1Cc1ccccc1-c1cnn(C)c(=O)c1Oc1cccc(C#N)c1 (stereo not drawn) [TCMDC-135097] — lower, -59.69%
- COc1ccc(CCNC(=O)c2ccc(-n3cc(NC(=O)c4cccnc4)cn3)cc2)cc1OC [TCMDC-124665] — lower, 38.46%
- Nc1nc(N)c2c(Cl)c(N(Cc3ccccc3)Cc3ccccc3)ccc2n1 [TCMDC-137993] — lower, -38.99%
- O=C(O)C(F)(F)F.c1ccc(CNCc2cccc(-c3ccc(-c4nc5ccccc5[nH]4)s3)c2)cc1 [TCMDC-132714] — lower, 15.98%
- O=S(=O)(NCCN1CCCC1)c1ccc(-c2ccc(CNCc3ccccc3)cc2)s1 [TCMDC-132233] — lower, 71.01%
- O=S(=O)(NCCN1CCCC1)c1ccc(-c2ccc(CN3Cc4ccccc4C3)cc2)s1 [TCMDC-132286] — lower, 9.199%
- O=S(=O)(NCCN1CCCC1)c1ccc(-c2cccc(CNCc3ccccc3)c2)s1 [TCMDC-132216] — higher, 86.1%
- CCOC(=O)N1CCC(NC(=O)c2ccc(C(C)(C)C)cc2OC)CC1 [TCMDC-139314] — lower, 15.99%
- O=C(c1cccc(-c2noc(C(F)(F)F)n2)c1)N1CCN(C(=O)c2ccc3cc[nH]c3c2)CC1 [TCMDC-132422] — lower, 0.1652%
- N#Cc1cccc(NC(=O)c2ccc(S(=O)(=O)NCC3CCCN3CC3CCCCC3)cc2)c1 (stereo not drawn) [TCMDC-133796] — lower, -13.1%
- CN1CCN(CCCN(C(=O)Nc2cc(C(F)(F)F)cc(C(F)(F)F)c2)c2ccccc2Cc2ccccc2)CC1 [TCMDC-136454] — lower, -18.83%
- CN1CCN(CCCN(Cc2cccc(-c3ccc(CNCCc4ccccc4)cc3)c2)C(=O)Nc2ccccc2)CC1 [TCMDC-140595] — higher, 97.36%
- CN1CCN(CCCN(Cc2cccc(-c3cccc(CNCCc4ccccc4)c3)c2)C(=O)Nc2ccccc2)CC1 [TCMDC-140594] — higher, 106.2%
- CC(C)CNCc1cccc(-c2cccc(CN(CCCN3CCN(C)CC3)C(=O)Nc3ccccc3)c2)c1 [TCMDC-140593] — higher, 80.6%
- Cc1csc2nc(C(C)c3ccc(NC(=O)c4cccs4)cc3)oc(=O)c12 (stereo not drawn) [TCMDC-139034] — lower, 5.722%
- Cc1cc(-c2ccc(NC(=O)Nc3ccc4nccc(N5CCN(C)CC5)c4c3)cc2C)cc(C)n1 [TCMDC-139355] — lower, 10.84%
- Cc1cc(N[C@@H](Cc2ccccc2)C(=O)NCCc2ccccc2)nc(NCC2CCCCC2)n1 [TCMDC-134934] — lower, -20.83%
- CCCC(C)C(=O)N1CCOC(COCc2cccc(C(F)(F)F)c2)(c2ccc(Cl)cc2)C1 (stereo not drawn) [TCMDC-141953] — lower, 24.89%
- C=CCC1OC(=O)c2cc(OC)cc(OC)c21 (stereo not drawn) [TCMDC-138677] — higher, 106%
- C=CC(C)C1OC(=O)c2cc(OC)cc(OC)c21 (stereo not drawn) [TCMDC-138676] — higher, 102.9%
- Cc1ccc(-c2cc(C(=O)Nc3ccc(S(=O)(=O)N4CCCCC4C)cc3)[nH]n2)c(O)c1 (stereo not drawn) [TCMDC-124908] — lower, -44.76%
- CCCCCCN(CCCCCC)CC(O)c1cc(-c2ccc(Cl)cc2)nc2c(C)cc(C)cc12 (stereo not drawn) [TCMDC-125503] — lower, -72.43%
- CN(C(=O)NCCc1ccccc1)C1CCN(CCCCCNC(=O)/C=C/c2ccc(Cl)c(Cl)c2)CC1 [TCMDC-139523] — lower, -13.13%
- COc1ccc(-c2nc3cccnc3n2CC(=O)Nc2c(C)cc(C)cc2C)c(OC)c1 [TCMDC-135284] — lower, 61.51%
- COc1ccc(-c2nc3cccnc3n2CC(=O)Nc2cc(Cl)c(Cl)cc2Cl)c(OC)c1 [TCMDC-135101] — lower, 5.638%
- COc1ccc(-n2ccnc2SCC(=O)Nc2cc(C)ccc2C)c(OC)c1 [TCMDC-123824] — lower, -3.768%
- CC(C)CNCc1cccc(-c2ccc(CN(C(=O)Nc3ccccc3)C3CCN(Cc4ccccc4)CC3)cc2)c1 [TCMDC-140597] — higher, 96.79%
- CC(C)CNCc1cccc(-c2cccc(CN(C(=O)Nc3ccccc3)C3CCN(Cc4ccccc4)CC3)c2)c1 [TCMDC-140584] — lower, 53.9%
- CC(C)CNCc1ccc(-c2ccc(CN(C(=O)Nc3ccccc3)C3CCN(Cc4ccccc4)CC3)cc2)cc1 [TCMDC-140598] — higher, 108.5%
- Cc1cn(CC(=O)Nc2cccc(-c3cccc(-c4nc5ccc(C(F)(F)F)cc5[nH]4)c3)c2)c(=O)[nH]c1=O [TCMDC-137036] — lower, 18.51%
- O=C(Nc1ccccc1F)NC1CCN(c2ccnc(Nc3ccc(F)cc3)n2)CC1 [TCMDC-133632] — lower, -30.06%
- O=C(c1ccccc1F)N(Cc1ccc(Cl)cc1)c1ccccn1 [TCMDC-124909] — lower, -19.06%
- COc1ccc2nccc([C@@H](O)CN3CCC(NCc4ccc5c(c4)sc(=O)n5C)CC3)c2c1 [TCMDC-141149] — lower, -6.737%
- CCCCCC1c2[nH]c3ccccc3c2CCN1C(=O)OCc1ccccc1 (stereo not drawn) [TCMDC-134554] — lower, -7.791%
- CCCNCc1ccc(-c2ccc(CN(Cc3ccc4c(c3)OCO4)C(=O)[C@H]3CCCO3)cc2)nc1 [TCMDC-141531] — higher, 105.6%
- CCCNCc1ccc(-c2ccc(CN(CCOC)C(=O)CC3CCCC3=O)cc2)nc1 (stereo not drawn) [TCMDC-141532] — lower, 3.565%
- CCCNCc1ccc(-c2ccc(CN(CC3CCCO3)C(=O)C3CC(=O)c4ccccc43)cc2)nc1 (stereo not drawn) [TCMDC-141533] — lower, 69.47%
- CCCNCc1ccc(-c2ccc(CN(CCOC)C(=O)[C@H]3CCCO3)cc2)nc1 [TCMDC-141530] — higher, 80.98%
- CCCNCc1ccc(-c2ccc(CN(CC3CCCO3)C(=O)COc3ccccc3Cl)cc2)nc1 (stereo not drawn) [TCMDC-141542] — lower, 45.23%
- O=c1c2c([nH]c3cc(Cl)ccc13)CCCC2 [TCMDC-123504] — lower, 42.94%
- CS(=O)(=O)c1ccc(OCCCN(Cc2ccccc2C(F)(F)F)c2ccc(C#N)c(C(F)(F)F)c2)cc1 [TCMDC-135467] — lower, 19.91%
